Data from ChEMBL document CHEMBL3988442, “University of Dundee, Small-Polar-MMV Screening Library” (2021).
The whole screen tested about 48,000 compounds, of which about 13,000 (27%) showed an effect of 50% or more. The list shows a part of the results.

test system: Wolbachia pipientis; test: Anti-Wolbachia Cell-Based Screen; assay type: functional; parameters: scale not given: in the data most compounds retested in dose-response had high values; conditions: 5 µM

Compound | Percent Effect
O=C(NCC1(O)CCc2ccccc21)Nc1ccc2c(c1)OCO2 (configuration not stated) | -4.749%
Cc1ncnc2c1CCN(Cc1cccs1)CC2.O=C(O)C(F)(F)F | -21.74%
COC[C@@]12CC[C@@H](N3CCOCC3)C[C@H]1CCN(c1cc(C)ccn1)C2 | -3.135%
CN(C)C(=O)N1CCC(C(=O)N2CCOC(CC3CCCCC3)C2)CC1 (configuration not stated) | 1.077%
CC(C)(N)C(=O)N1CCCC(c2cncc(Oc3cccnc3)n2)C1 (configuration not stated) | 102.7%
CN1CCN(C2CCN(Cc3noc(C(C)(C)C)n3)CC2)C1=O | 10.06%
Cc1ncnc2c1CCN(C(=O)CN(C)C)CC2.O=C(O)C(F)(F)F | -6.566%
CN1CCC[C@H]1c1nc(-c2cncnc2N)no1 | -19.35%
O=C(Nc1ccc(F)cc1)C1CSCN1 (configuration not stated) | 136.1%
O=C1CC2(CCN(C(=O)c3ccccn3)C2)Nc2ccccc2N1 (configuration not stated) | 110.2%
CCOc1ccc(S(=O)(=O)NC(=O)CCC2CCCO2)cc1 (configuration not stated) | 0.3257%
O[C@H]1CC[C@@H](Cc2cc(-c3ccccc3)on2)O[C@@H]1CNCC1CC1 | 0.08363%
COc1cccc(N2CCN(C(C(=O)O)c3ccc(OC)nc3)CC2)c1 (configuration not stated) | -2.782%
Cc1ccccc1C(C)NC(=O)c1ccc(=O)n(C)c1 (configuration not stated) | 28.6%
CC(=O)N1CC[C@H]2CC(=O)N(Cc3ccc4c(c3)OCO4)CC[C@H]2C1 | 1.484%
NC(=O)C1CCN(C(=O)CSC2CCCc3ccccc32)CC1 (configuration not stated) | -6.301%
COc1ccc(Cl)cc1CN(C)CC(=O)/N=c1\cc[nH]n1C(C)C1CC1 (configuration not stated) | -13.95%
Cc1cc(C)nc(NC2CCc3nc(C)nn3C2)n1 (configuration not stated) | 12.23%
O=C(c1ccccc1)N1CCN(CC2CCOc3ccccc3C2)CC1 (configuration not stated) | -9.678%
CCOC(=O)c1cnn(-c2cc(C)ccn2)c1N | -12.86%
CCc1oc(C(=O)N2CCCC(c3nnn[nH]3)C2)cc1C (configuration not stated) | -3.531%
Cc1cnn(CC2CCCN2c2ccc(C#N)cn2)c1 (configuration not stated) | 16.4%

Compound | Percent Effect
COCCCN(CCOC)C(=O)Nc1ccccc1-n1cccn1 | 144.2%
CC(NC(=O)CCn1cccn1)c1ccc2c(c1)OCCO2 (configuration not stated) | 98%
Cc1cnn(CC2CCCN2C(=O)CCc2ccco2)c1 (configuration not stated) | 108.9%
CN(Cc1cnc(N)nc1)C(=O)C1CC(=O)N(Cc2ccncc2)C1 (configuration not stated) | -0.2602%
CC(O)c1cn(C2CCN(C(=O)C3(C)CCCCC3)CC2)nn1 (configuration not stated) | 29.6%
CC(C)n1nc(CNc2ncccn2)c2c1CN(C)CC2.O=C(O)C(F)(F)F.O=C(O)C(F)(F)F.O=C(O)C(F)(F)F | -10.41%
Cn1cc(C2CCCN2C(=O)CCn2ccc3ccccc32)cn1 (configuration not stated) | 20.59%
CC(C)CNC(=O)CN1C=Nc2ccccc2S1(=O)=O | -1.925%
CCC1CN(C(=O)c2ccccc2N2CCOCC2)CCN1C(C)C (configuration not stated) | 8.112%
CCOC(=O)N1CCc2ccccc2C12CCNCC2.Cl | 93.5%
CC(=O)N[C@H]1CCN2C(=O)[C@@H](Cc3c[nH]c4ccccc34)NC(=O)[C@H]12 | -9.075%
COc1ccc(C(C)N2CCC(C(=O)NC3CC3)CC2)cc1Cl (configuration not stated) | 5.354%
CN(C)CC(=O)N1CCCC1c1cncc(Oc2ccc(F)cc2)n1 (configuration not stated) | 102.5%
COCCOC(=O)N1C[C@H]2CC[C@@H]1CN(C1Cc3ccccc3C1)C2 | 9.586%
CC(C)N(CC1CCCN(Cc2ccon2)C1)C(=O)OC(C)(C)C (configuration not stated) | -0.3893%
CN1C(=O)[C@H]2CC[C@@H]1CN(Cc1cccc(OCc3ccccn3)c1)C2 | -0.7428%
CS(=O)(=O)NC[C@]12COC[C@H]1CN(C(=O)c1ccoc1)C2 | -2.074%
CCOCC1CN(C(=O)Cc2ccccn2)Cc2cnn(C)c21.O=C(O)C(F)(F)F.O=C(O)C(F)(F)F (configuration not stated) | 117.4%
O=C1OCCN1c1cccc(CNCc2cc(F)ccc2F)c1 | 6.854%
NS(=O)(=O)c1ccc(NCc2ccccc2F)cc1C(F)(F)F | -7.773%
Cc1nc(C)c(CC(=O)Nc2ncc(C)s2)c(=O)[nH]1 | -6.358%
CO[C@@H]1CC[C@@H](NC(=O)c2ccc(OCCN3CCCC3)cc2)[C@H]1O | 109.4%

Compound | Percent Effect
O=C(N1CCC(OCc2ccccn2)CC1)C1(c2ccc(F)cc2)CC1 | -10.1%
CSCc1nc(CNC(=O)C2CCCN(C(=O)N(C)C)C2)cs1 (configuration not stated) | 1.326%
CCOCCC(=O)N(Cc1ccncc1)C(C)CC (configuration not stated) | -2.407%
FC(F)(F)c1cc(NCCCn2cccn2)nc(-c2cccnc2)n1 | 19.81%
CCn1nnc(NCc2cc(Cl)cc(Cl)c2OC)n1 | 112%
CCS(=O)(=O)N1CCOC2(COCCN(C(C)=O)C2)C1 (configuration not stated) | -3.912%
CC(C)(C)C(O)CN1CCN(Cc2cccc(C#N)c2)CC1 (configuration not stated) | -1.667%
Cc1nc(CN2CCCN(c3nccs3)CC2)no1 | 78.71%
Cc1cn[nH]c1C1CCCCN1C(=O)CCN1CCCCCC1 (configuration not stated) | -3.23%
CN(C)C(=O)c1ccc(OC2CCCC2)cc1 | 1.251%
O=C(CCC(=O)N1CCC(Cc2ccc(CO)cc2)C1)c1ccccc1 (configuration not stated) | -6.413%
CC(=O)N(CCc1nc(-c2cc(C(N)=O)co2)cs1)C(C)C | -2.269%
CC(C)C1CN(C(=O)c2csc(CN(C)C)n2)CCC(=O)N1CC1CC1 (configuration not stated) | -2.363%
CC(C)Nc1nc2c(cc1C(=O)N(C)C)CCNCC2.O=C(O)C(F)(F)F.O=C(O)C(F)(F)F | -6.085%
O=C(NCc1nnc2n1CCC2)c1ccc(C2CCCO2)s1 (configuration not stated) | 92.93%
Cn1cc(C2CC(=O)NC23CCN(C(=O)c2ccc[nH]2)CC3)cn1 (configuration not stated) | -5.816%
CC[C@@]1(O)CCN(C(=O)c2ccc(-c3ccco3)cc2)C[C@H]1O | -5.125%
CCc1cc(=O)[nH]c(-c2ccc(NCCc3ccc(O)cc3)nc2)n1 | -8.547%
Cn1cc(C(=O)CC2CCCN2C(=O)c2ccc3[nH]ncc3c2)cn1 (configuration not stated) | -6.365%
O=C(Nc1ccc(N2CCCC2)nc1)N1CCc2sccc2C1 | 6.616%
Cc1nc(COC(=O)c2cccc3c2OCCO3)cs1 | 117.7%
Cc1csc(C2(NCc3nnc(-c4ccco4)o3)CCCC2)n1 | -3.858%

Compound | Percent Effect
O=C([C@H]1CN(Cc2nccs2)C[C@H]2OCC[C@@H]12)N1CCCC1 | -16.26%
CCNS(=O)(=O)C1CCN(C(=O)c2ccc(F)cc2)C1 (configuration not stated) | 4.07%
Cc1cc(C)c2nc(CN3CCC(CN)C3)cc(O)c2c1 (configuration not stated) | -17.01%
CCn1cc(CN2CCCN(C(=O)CCc3cccs3)CC2)cn1 | 101.9%
Cc1nnc2n1CC(CNc1cnc3ccccc3n1)CC2 (configuration not stated) | 0.6716%
CCc1ccc(NC(=O)c2cnc(N3CCN(C)CC3)nc2C)cc1 | 0.5656%
COCCn1ccc2ccc(C(=O)O)cc21 | 99.17%
CCN(CC)C(=O)[C@@H]1C[C@@H](n2cc(-c3cccc(OC)c3)nn2)CN1 | -2.078%
Clc1ccccc1-c1nnc(CSCCN2CCOCC2)o1 | -8.486%
CN(C(=O)c1ccco1)C1CCC(NC(=O)OC(C)(C)C)CC1 (configuration not stated) | -29.92%
O=C(c1ccc(-n2cccn2)nc1)N1CCC(c2ccn[nH]2)C1 (configuration not stated) | 151%
N#Cc1ccccc1N1CCC(Nc2nccnc2C#N)CC1 | -4.6%
C=C(C)COCCNC(=O)C1CCCN1C(C)=O (configuration not stated) | 4.711%
O=C1CCSCC(C(=O)N2CCOCC2)N1 (configuration not stated) | -11.6%
CC(=O)N1CCCC2(CCN(Cc3ccc(Cl)c(F)c3)C2)C1 (configuration not stated) | 9.026%
CN(Cc1cc(C(C)(C)C)n[nH]1)C(=O)c1cn2ccsc2n1 | 85.98%
FC(F)(F)CCc1ccnc(NC2CCOC2)n1 (configuration not stated) | 0.7283%
CC(NCc1nnc2n1CCCC2)c1nc(C(C)(C)C)no1 (configuration not stated) | 3.435%
CCC(C)N(Cc1ccsc1)C(=O)c1ccc(CO)cc1 (configuration not stated) | 113.9%
NC(=O)c1cccc(C2CCN(c3ncccn3)CC2)n1 | 105.7%
CCN(CCc1nc2cc(C)ccc2[nH]1)C(=O)[C@@H](N)COC | 2.321%
COc1cc2cc(C)c(SCCN3CCCCC3)nc2cc1OC.Cl | 107.6%

Compound | Percent Effect
CCCN1C(=O)c2ccccc2C1OC (configuration not stated) | 104.1%
CC(Cc1cccnc1)Nc1ncnc2cccc(F)c12 (configuration not stated) | -13.17%
O=C(Cc1ccsc1)N1C[C@@H]2OCCN(c3cnccn3)[C@@H]2C1.O=C(O)C(F)(F)F | 19.14%
c1cnnc(N2CCCC(NCc3nc(-c4cccs4)no3)C2)c1 (configuration not stated) | -0.05894%
COC1CN(C(=O)C2CC2)CCC(=O)N(C)c2ccccc21 (configuration not stated) | 115%
CNC(=O)CN1CCC(NC(=O)Cn2cc(C)c3ccccc32)CC1 | -8.28%
Cn1ccnc1C1CCCN(C(=O)c2cc(F)cc(F)c2)C1 (configuration not stated) | 106.9%
Cn1cncc1-c1nnc([C@H]2CCN(CC3CCCCC3)C2)o1 | -8.237%
CC(=O)N1Cc2ccccc2C[C@H]1C(=O)Nc1ccccn1 | -1.208%
CC(C)CCn1cc(C(C(=O)O)N2CCC(N3CCSCC3)CC2)cn1 (configuration not stated) | 123.7%
CSc1ccc(NS(=O)(=O)c2cnn(C)c2)cn1 | -3.394%
Cc1ccc(C(=O)NC2CCCN(C)C2)c(=O)[nH]1 (configuration not stated) | 91.25%
Cc1nnsc1CNC(=O)Nc1cccc(N2CCN(C)C2=O)c1 | -31.37%
COc1cccc(CN2CCCCCC2c2cccs2)c1OC (configuration not stated) | 128.6%
COc1cc(C(C)=O)ccc1SCC(=O)Nc1ccc(C)cn1 | -18.24%
FC(F)(F)c1nc(NC2CCCCC2)c2ccccc2n1 | 111.5%
CC(C)N1CCC(c2nnc(CN3CCCC3)n2C2CC2)CC1 | -3.352%
CN(C)c1ncc(-c2ccncc2)c(CCNC(=O)C2CC2)n1 | 144.3%
Cn1cnnc1C1CCCN(C(=O)c2cc(Cl)cc(Cl)c2)C1 (configuration not stated) | 113.5%
